Screening results from PubChem.
Sampled rows, rich in hits. Any-hit rate of the full collection: about 12%.
L3MBTL1 block: blocks human L3MBTL1 | AlphaScreen L3MBTL1–H3K9me1 peptide binding | AID 485360 | 230,000 tested, 0.66% active | Q9Y468 | Potency, µM (highest dose often 57.1 µM), for the others: at the top dose activity, negative = inhibition, hits mostly inhibitors; note: % is set by controls: 0 for no effect and ±100 for the full control effect; nearly all actives have a fitted effect of over 60% in size
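L3MBTL1 50 nM + b-AHA-H3(1-15)K9me1 75 nM, 30 min RT; compound added, 30 min RT; streptavidin donor/Ni-chelate acceptor beads 10 ug/mL each final, 30 min RT dark; AlphaScreen read.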
Sfp PPTase inh: Sfp phosphopantetheinyl transferase inhibition. Biochemical Sfp PPTase activity, qHTS. Potency, µM, without a hit: largest response in the series, negative = inhibition, most hits filed as inhibitors. Q9F4F7. 310,000 tested, 3.5% active. AID 1490;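 note: the enzyme is Sfp with the accession as filed and its product quenches rhodamine fluorescence; 0% = enzyme reaction without inhibitor and -100% = no enzyme wells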
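Sfp 15 nM + cpd, 15 min RT; start w/ rhodamine-CoA 5 uM, BHQ-2-YbbR 12.5 uM (final); 50 mM Hepes pH 7.6, 10 mM MgCl2, 0.01% NP-40, 0.01% BSA; read 525/598 nm at 0 and 30 min.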
BAZ2B block: blocks human BAZ2B; Q9UIF8; AlphaScreen BAZ2B-H3K14Ac peptide displacement; Potency, µM (titrated, usually from 114 µM), without a hit: at the highest dose activity change, negative = inhibition, most hits filed as inhibitors; 360,000 tested, 4.4% active; AID 504333; note: % is set by controls: 0 for no effect and ±100 for the full control effect; nearly all actives have a fitted effect of over 60% in size
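Compounds, titrated to a top concentration of 110 uM, were incubated 30 min at room temperature with preformed BAZ2B/acetyl-K14 H3 peptide complex (50 nM each). Proximity signal was measured by AlphaScreen after 20 min with beads.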
JMJD2A Tudor inh: inhibitors of human JMJD2A Tudor domain; AlphaScreen JMJD2A-Tudor / H3K4me3 peptide binding; O75164; 390,000 tested, 4.4% active; Potency, µM (series often up to 114 µM), for the others: at the top dose activity change, negative = inhibition, most hits filed as inhibitors; note: % is set by controls: 0 for no effect and ±100 for the full control effect; nearly all actives have a fitted effect of over 50% in size
G9a inh: G9a (human) methyltransferase inhibition. Q96KQ7. G9a H3K9 monomethylation, AlphaScreen, 2 h. Potency, µM (titrated, usually from 102 µM), for inactives: at the top dose activity, negative = inhibition, usual class: inhibitors. 350,000 tested, 8.8% active; note: % is set by controls: 0 for no effect and ±100 for the full control effect; nearly all actives have a fitted effect of over 75% in size
Target sequence (Q96KQ7 913-1193 limits assumed): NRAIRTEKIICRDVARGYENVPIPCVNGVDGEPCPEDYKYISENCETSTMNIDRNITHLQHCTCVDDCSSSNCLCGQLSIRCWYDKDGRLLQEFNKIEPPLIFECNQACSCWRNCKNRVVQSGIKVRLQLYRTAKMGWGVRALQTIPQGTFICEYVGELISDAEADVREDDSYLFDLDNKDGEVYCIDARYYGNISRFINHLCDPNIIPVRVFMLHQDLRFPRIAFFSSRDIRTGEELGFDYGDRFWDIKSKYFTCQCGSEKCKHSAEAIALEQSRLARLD
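Chemiluminescent proximity detection of H3K9 monomethylation, read after 10 min bead incubation in the dark. Reaction: 20 nM G9a, 500 nM biotin-H3K9 peptide, 20 uM SAM cofactor, 2 h, room temperature, following 15 min enzyme-compound preincubation.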
HP1b chromo inh: HP1-beta chromodomain-methylated histone interaction inhibition | 390,000 tested, 0.56% active | Potency, µM (doses to about 114 µM), for inactives: top-dose activity change, negative = inhibition, actives largely listed as inhibitors | AlphaScreen HP1-beta / biotin-H3K9me3 peptide binding | AID 540317 | P83916; note: nearly all actives have a fitted effect of over 70% in size
Target sequence (P83916 whole entry, looked up): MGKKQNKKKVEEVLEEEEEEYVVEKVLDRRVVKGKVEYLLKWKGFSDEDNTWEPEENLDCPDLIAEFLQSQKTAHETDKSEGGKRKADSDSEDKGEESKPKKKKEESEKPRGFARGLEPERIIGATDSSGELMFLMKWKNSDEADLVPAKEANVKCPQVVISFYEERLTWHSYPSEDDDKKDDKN
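Compound inhibition of the preformed complex between 50 nM HP1-beta and 50 nM biotinylated H3K9me3 peptide was read by AlphaScreen. Buffer was PBS pH 7.4 with 0.01% Tween-20. Incubations ran 30 min at room temperature, with 10 ug/mL donor/acceptor beads.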
The depositor's hits bear a star; ? = inconclusive; · = no result shown; ! = a repeat was not active; [ ] = another dose, or the depositor's remark. Calls come from the whole dose curve; as a rule, active = well fitted curve in the direction sought with a large enough effect; inconclusive = small, poorly fitted or top-dose-only effect, or another doubt; inactive = no such curve, though single readings can be large; an effect the other way counts as inactive or inconclusive. Potency is the fitted concentration of half-maximal effect.

SMILES | L3MBTL1 block | Sfp PPTase inh | BAZ2B block | JMJD2A Tudor inh | G9a inh | HP1b chromo inh
Cc1ccccc1Cn1cc(CCC(=O)NCc2cccc(Br)c2)c2ccccc21 | · | · | ? | -11% | -28%[59 µM] | 24%
Cc1ccc(S(=O)(=O)N2CCN(c3ccc([N+](=O)[O-])c(NCCN4CCOCC4)c3)CC2)cc1 | -13% | -4% | -33% | ? | ? | -7%
CCOc1cnc(-c2c(-c3c(Cl)cccc3Cl)noc2C)o1 | -8% | 11% | 45µM* | 57% | 45µM* | 45µM*
C=CCNC(=S)/C(=C(\[O-])c1ccc(Cl)cc1)[n+]1ccccc1 | 50% | 8.9µM* | -17% | -13% | · | 30%
CN1CCN(C2(CNC(=O)c3ccc(C(C)(C)C)cc3)CCCCC2)CC1 | · | · | -7% | -6% | ? | 42%
N#C/C(=C(/O)CSc1nnc(Cc2cccs2)n1C1CCCCC1)c1nc2ccccc2[nH]1 | -23% | -9% | 31% | -18% | ? | 28%
CC1CC=CC2C1C(=O)N(Cc1ccccc1)C2c1ccc(Br)cc1F (configuration not stated) | · | -13% | · | 5% | · | 63%
NC(=O)CC(NC(=O)Cc1ccc(Br)cc1)c1ccc(NC2CCN(Cc3ccccc3)CC2)c([N+](=O)[O-])c1 (configuration not stated) | 1% | 15% | -28% | -19% | ? | 24%
Cc1cc(/C=C2\SC(N)=NC2=O)c(C)n1-c1ccccc1 | · | 50µM* | -7% | -25% | ? | 46%
Cn1cccc1Cc1nnc(SCC(=O)N2CCCC2)n1CCc1ccccc1 | · | 15% | ? | -26% | ? | 12%
CC(=O)c1cccc(NC(=O)c2ccc3c(c2)N(Cc2ccc(C)cc2)CCS3)c1 | · | · | -2% | -15% | 0%[59 µM] | 32%
COc1ccc(-c2[nH]ncc2N=Nc2ccccc2)cc1 | -5% | ? | 35µM* | 28µM* | 50µM* | ?
Cc1ccc(CN=Cc2[nH]c3ccc(Br)c(Cl)c3c2O)cc1 | · | ? | ? | 50µM* | 28µM* | 45µM*
O=C(CCCn1c(=O)c2sccc2n(Cc2ccc(F)cc2Cl)c1=O)NCc1ccc2c(c1)OCO2 | · | · | 0% | -11% | -38%[59 µM] | 16%
NC(=S)c1ccc[n+]([O-])c1 | · | · | · | 1.1µM* | · | ?
N#CC1=C(N)Oc2cc(O)ccc2C1c1cccs1 (configuration not stated) | 5% | ? | -3% | -3% | 56µM* | 28%
CN1CCN(C(c2ccccc2Cl)c2sc3nc(-c4ccco4)nn3c2O)CC1 (configuration not stated) | · | · | 5% | -18% | -22%[59 µM] | 47%
CC(C)C[C@H](N)C(=O)N[C@H](C(=O)N[C@H](C(=O)N[C@@H](Cc1ccc(O)cc1)C(=O)N1CCC[C@H]1C(=O)N[C@@H](Cc1c[nH]c2ccccc12)C(=O)N[C@H](C(=O)N[C@@H](CCC(N)=O)C(=O)N[C@@H](CCCN=C(N)N)C(=O)O)[C@@H](C)O)C(C)C)C(C)C | · | -5% | · | · | 39%[59 µM] | ·
Cc1[nH]n(-c2ccccc2)c(=S)c1C=Nc1ccc([N+](=O)[O-])cc1 | 3% | 6.3µM* | 10µM* | 1.8µM* | 0.89µM* | ?
COc1cccc(NC(=S)/C(=C(\[O-])c2ccc([N+](=O)[O-])cc2)[n+]2ccccc2)c1 | -22% | ? | 50µM* | -18%[11.4 µM] | 45µM* | -9%
CCN(CC)c1ccc(NC(=O)c2cccn2-c2nnc(N3CCCCC3)s2)c(C)c1 | · | · | 32µM* | 50µM* | ? | ?
Cc1oc2ccc(O)c(CN(C)Cc3ccccc3)c2c1C(=O)Nc1cccc(C(F)(F)F)c1 | · | · | -23% | -15% | -16%[59 µM] | 23%
Cc1ccc(S(=O)(=O)N2CCOCC2)cc1NC(=O)COC(=O)CNC(=O)c1ccc(C(C)(C)C)cc1 | 2% | 14% | -28% | -20% | 50µM* | 11%
COc1ccc(S(=O)(=O)NC(C)C(=O)Nc2ccccc2F)cc1 (configuration not stated) | 0% | -17% | -2% | -4% | 40µM* | 19%
COc1ccc(C2/C=C\CN(CC(C)C)C(C)C(=O)N2Cc2ccc(F)cc2)cc1 (configuration not stated) | · | -3% | · | -8% | · | 44%
SMILES | L3MBTL1 block | Sfp PPTase inh | BAZ2B block | JMJD2A Tudor inh | G9a inh | HP1b chromo inh
CCCOC(=O)C1=C(C)NC2=C(C(=O)CCC2)C1c1ccc(N(C)C)cc1 (configuration not stated) | -5% | 17% | -51% | -32% | 40µM* | -7%
CCN(CC(=O)NCc1ccc(Cl)cc1)C(=O)c1ccc(C#N)cc1 | · | -1% | -6% | -6% | 40µM* | 32%
CCOC(=O)N1CCN(CC(O)COCC2=CCC3CC2C3(C)C)CC1 (configuration not stated) | 9% | 79µM* | 50µM* | 3.5µM* | · | ?
Cc1ccc(C2CC(=O)C(C=NCCN3CCN(C(=S)Nc4ccc(F)cc4)CC3)=C(O)C2)cc1 (configuration not stated) | · | -20% | -19% | ? | 2% | -10%
Cc1ccc(OCC(=O)OC2=C(C(=O)c3ccccc3)N(C)S(=O)(=O)c3ccccc32)cc1 | · | · | -18% | ? | 20µM* | 6%
CCOC(=O)C1=C(C)N(c2ccc(C)cc2)C(=O)/C1=C\c1cccs1 | -9% | -16% | 10µM* | 13µM* | · | ?
O=c1c(C(c2ccc(F)cc2)c2c(O)nc3n(c2=O)CCCS3)c(O)nc2n1CCCS2 | -3% | 3% | -11% | -17% | 50µM* | 44%
CSCCC(NS(=O)(=O)c1ccccc1)C(=O)Nc1nccs1 (configuration not stated) | -5% | · | 4% | -21% | 8.9µM* | 18%
COc1cc(NC(=S)NC(=O)c2ccco2)ccc1NC(=O)C(C)C | -6% | ? | -34% | -13% | 31%[12.7 µM] | 11%
O=C1CCCC2=C1C(c1ccc(Cl)cc1)N=C(Nc1nc3ccccc3o1)N2 (configuration not stated) | · | · | · | 12%[57.1 µM] | · | 19%[57 µM]
Cc1cccc(S(=O)(=O)Nc2nc3ccccc3nc2Nc2ccc3c(c2)OCO3)c1 | -28% | -14% | ? | ? | 45µM* | -17%
COc1ccc(/C(O)=C2/C(=O)C(=O)N(CCCC(=O)O)C2c2ccc(OC)c(OC)c2)cc1 (configuration not stated) | 13% | 5% | 4% | -10% | -2%[0.0925 µM] | 8%
O=C(O)C1CC=CCC1C(=O)N1CCc2ccccc21 (configuration not stated) | -8% | -1% | ? | ? | 13µM* | -16%
Cn1c(=O)c2c([nH]c(=S)n2Cc2ccc(Cl)cc2)n(C)c1=O | -3% | 20µM* | 22µM* | 5.6µM* | 1.3µM* | ?
COc1ccc(CCNC(=O)Cn2c(=O)c3cccn3c3ccccc32)cc1OC | · | · | -21% | -13% | -7%[59 µM] | 26%
CO[C@H]1C=CO[C@@]2(C)Oc3c(C)c(O)c4c(O)c(c5c(nc6cc(C)ccn65)c4c3C2=O)NC(=O)C(C)=CC=C[C@H](C)[C@H](O)[C@@H](C)[C@@H](O)[C@@H](C)[C@H](OC(C)=O)[C@@H]1C | · | 8% | ? | · | -7%[59 µM] | ·
COC(=O)c1ccc(C2Nc3c(C)cc(C)cc3C3C=CCC32)cc1 (configuration not stated) | · | · | 79µM* | ? | 4.5µM* | 2%
CCC1CCCCN1CCCNC(=O)c1ccc2c(c1)N(Cc1ccccc1F)C(=O)c1ccccc1S2(=O)=O (configuration not stated) | · | · | -22% | -24% | -16%[59 µM] | 19%
